PostGolgi ctrl = growth inhibition of yeast control strain, primary screen, counter-screen for post-Golgi transport modulator project; AID 738, 2007; actives 5% (n = 98,000); inhibition, % at 10 µM; efflux-deficient yeast background strain, growth absorbance A615, 16 h
PostGolgi yeast = phenotypic screen on post-Golgi transport, primary screen | post-Golgi transport phenotypic cell assay | inhibition, % at 10 µM | actives 0.9% (n = 98,000);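 note: yeast cells grown in 1536-well plates; yeast grown about 18 h at 30C before absorbance read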
MT1-MMP txn act = MT1-MMP promoter reporter activation – cell-based, luciferase luminescence, primary screen. HT1080 MT1-MMP promoter luciferase reporter, overnight; stronger effect = higher value. activation factor at 10 µM. actives 0.16% (n = 86,000);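 active = activation factor of at least 2 for MT1-MMP transcription at 10 µM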
Measles CPE = compounds protecting cells from measles virus cytopathic effect, primary screen, measles RdRp inhibitor project, single point, MLSMR library, absorbance; Measles virus-infected cells, CPE protection; protection (pct of control), % at 4 µM; actives 1.5% (n = 140,000); AID 841, 2007; in the data active = protection mostly above about 24%, no sharp cut-off; inactive = mostly below about 26%
* marks the source's active call; other numbers are inactive results; . = no result given. An excerpt weighted towards active compounds, which were near 5.3% of everything screened. Cut-off read from the data, not from the text of the source, unless noted: active = inhibition above about 30%; inactive = the rest.

SMILES	PostGolgi ctrl	PostGolgi yeast	MT1-MMP txn act	Measles CPE
Cc1ccc2cc(/C=C(\C#N)C(N)=O)c(N3CCCCC3)nc2c1	.	.	.	16
COC(=O)c1sc(=S)n(-c2ccccc2OC)c1N	8	-1	.	44*
CCN(CC)S(=O)(=O)c1cc(Br)c(C)cc1OC	33*	-14	1	8
CCC1=C(OC(=O)N(CC)CC)N2C(=O)OC(=NCC(=O)OC)[C@]2(Cc2ccccc2)[C@H]2C1=CC[C@H]1C(=O)N(c3ccccc3)C(=O)[C@H]12	.	.	1.1	.
CC(C)c1nnc(NC(=O)c2sc3ccccc3c2Cl)s1	34*	12	1.3	1
CCc1ccc(C(=O)NC(C(=O)O)C(C)C)cc1 (configuration not stated)	-2	-5	0.9	38*
Cc1ccc(C)c(NC(=O)C2CCCN2/C=C/C(=O)C(F)(F)F)c1 (configuration not stated)	.	.	.	14
COc1ccc(C(=O)/C=C/c2ccc(O)cc2)c(O)c1CC=C(C)C	.	.	.	25*
Cc1c(C(=O)N2CCc3ccccc3C2)oc2ccc(S(=O)(=O)N3CCCCCC3)cc12	.	.	.	11
CCC1(CC)C(=O)N(C)C(=O)NC1=Nc1ccc(OC)cc1	-2	-1	1.1	23
O=C(c1cccc(S(=O)(=O)N2CCCCC2)c1)N1CCN(S(=O)(=O)c2ccc(F)cc2)CC1	-1	-6	1	12
COc1ccc(OC)c(-c2cc(C(=O)N3CCCc4ccccc43)no2)c1	37*	-2	1.2	7
CC1=CC(C)(C)Nc2ccc(OC(=O)CN3C(=O)c4cccc5cccc(c45)C3=O)cc21	-8	33*	.	45*
Oc1oc(-c2cccc3ccccc23)nc1C=NCc1ccccc1	.	.	.	6
CCc1nnc(NC(=O)CN2CCN(c3nc(-c4ccccc4)cs3)CC2)s1	42*	11	1	16
CC(C)(C)NC(=O)NC(=O)COC(=O)c1cc(=O)[nH]c2ccccc12	8	-24	1.1	35*
CCN(CC)CCN(C)Cc1ccc(Br)cc1	3	1	1.1	12
CCOC(=O)Cc1csc(NC(=S)NC(=O)c2ccc(F)cc2)n1	41*	4	.	3
O=C(NCc1nc2ccccc2[nH]1)c1ccco1	4	-4	1.3	19
O=C(CSc1nnnn1-c1ccccc1)N1CCCc2ccccc21	25	-3	1	4
CCN1C=CC(=C2C(=O)c3ccccc3C2=O)C=C1	4	-3	.	40*
CCOc1ccc(Nc2cc(=O)oc3ccccc23)cc1	48*	-1	1.1	10
CCN(c1ccccc1)c1ncnc2c1cnn2-c1ccccc1	25	-5	1.6	49*
CCOC(=O)CNC(=O)C(CC(C)C)NC(=O)C1CCCCC1 (configuration not stated)	3	-1	0.9	24
Cc1ccc(NC(NC(=O)Cc2ccccc2)C(Cl)(Cl)Cl)cc1 (configuration not stated)	.	.	.	2
SMILES	PostGolgi ctrl	PostGolgi yeast	MT1-MMP txn act	Measles CPE
O=C(O)c1cc(-c2ccc(/C=N/Nc3ccc(Cl)cc3)o2)ccc1Cl	10	63*	.	2
CCn1nc([N+](=O)[O-])c(C(C#N)c2nc3ccccc3n2C)c(Cl)c1=O (configuration not stated)	.	.	.	23
Cc1ccc(C(=O)N2CCN3C(=O)c4ccccc4C23c2ccc(Cl)cc2)cc1 (configuration not stated)	39*	21	.	6
CCc1nnc(NC(=O)Nc2ccccc2OC)s1	2	6	1.6	7
CCC(=O)N/N=C/c1ccc(OS(=O)(=O)c2ccccc2)cc1	.	.	.	18*
CC(C)Oc1cccc(-c2cc(C(=O)NC(=S)N(C)c3ccccc3C(=O)O)c3ccccc3n2)c1	.	.	.	21
CC(C)OP(=O)(OC(C)C)C(NC(=O)c1cccc([N+](=O)[O-])c1)C(N)=O (configuration not stated)	2	-1	1.1	3
COc1cc(NC(=O)c2cnn3c(C)cc(C)nc23)c(OC)cc1Cl	41*	0	1.1	5
COC(=O)CSc1nc2ccc(NC(=O)c3ccccc3C(=O)N3CCOCC3)cc2s1	.	.	.	22
COc1ccc(CC(=O)N2CCN(c3ccccn3)CC2)cc1	2	2	1.2	7
O=[N+]([O-])c1ccc2nc(-c3ccccc3)cc(-c3ccccc3)c2c1	.	.	.	8
CCN1CCN(CC(O)COc2ccc3c(c2)CCC3)CC1 (configuration not stated)	.	.	.	14
O=C(Nc1ccc(Br)cc1)c1cccnc1N1CCCCC1	32*	-3	.	16
Cc1ccc2nc3c(cc(C#N)c(=O)n3CCN3CCOCC3)c(=O)n2c1	.	.	1	.
O=C1c2ccccc2C(=O)N1CCCc1nc(-c2ccncc2)no1	36*	1	1.2	25
CCC(=O)Nc1cc(NC(=O)CSc2ncc(-c3ccc(F)cc3)n2Cc2ccco2)ccc1C	3	11	2.1*	6
COc1ccc(/C=N/OCC(=O)Nn2c(C)nc3ccccc3c2=O)cc1	.	.	.	13
Cc1ccccc1-n1c(C)cc(/C=N/Nc2ccc([N+](=O)[O-])cn2)c1C	19	-1	1.4	17
CN(C)c1cc[n+](CC(=O)Nc2cc(C(F)(F)F)ccc2Cl)cc1	2	2	.	64*
COc1cc(-c2nnc(-c3ccncc3)o2)ccc1OCc1ccccc1	9	12	1.2	91*
Cc1ccc(C2=N/C(=C\c3cccs3)C(=O)N2Nc2ccccc2)cc1	32*	11	1.1	26
CCCNC(=O)Nc1ccc2c(c1)N(C)C(=O)c1ccccc1S2	4	-7	1	60*
O=C1C2C3CCC(C3)C2C(=O)N1Cc1ccccc1 (configuration not stated)	.	.	.	13
COC(=O)CSc1ncnc2c1cnn2Cc1ccccc1	-8	19	1.1	8
Cc1ccc2nc(SCC(=O)Nc3cc([N+](=O)[O-])ccc3F)[nH]c2c1	.	.	.	3
SMILES	PostGolgi ctrl	PostGolgi yeast	MT1-MMP txn act	Measles CPE
COc1ccc(C2C(C(=O)OC(C)C)=C(C)N=c3s/c(=C\c4cccs4)c(=O)n32)cc1 (configuration not stated)	11	-2	1.1	45*
N=C1C(c2nc3ccccc3[nH]2)=C(O)CN1NC(=O)COc1cccc(F)c1	.	.	.	10
Cc1ccc(NC(=O)C(=O)NCCOc2ccc(Cl)cc2)c(C)c1	.	.	.	3
COc1ccc(C2C(C(=O)N3CCCC3)CC(=O)N2c2ccc(OC)cc2)cc1 (configuration not stated)	38*	0	1	11
Fc1ccc(C2=Nn3c(nnc3-c3n[nH]c4c3CCC4)SC2)cc1	17	16	1.2	36*
COC(=O)[C@@]1(Cc2ccc(OC)cc2)[C@H]2c3cc(C(=O)N(C)C)n(Cc4ccc(O)c(OC)c4)c3C[C@H]2CN1C(=O)c1ccccc1	.	.	1.1	.
Cc1ccc(-n2ncc3c(NNC(=O)Cc4ccccc4)ncnc32)cc1	.	.	.	4
CCOC(=O)c1c(-c2cccs2)csc1NC(C)=O	.	.	1.1	14
CC(C)CC(=O)NC(NC(=S)Nc1sc2c(c1C#N)CCCC2)C(Cl)(Cl)Cl (configuration not stated)	11	3	.	5
CN(C)c1ccc(C(C(=O)NC(C)(C)C)N(C(=O)c2csnn2)C2CC2)cc1 (configuration not stated)	2	6	1.1	3

Source: PubChem (several laboratories)
